ELG1 genotoxic = inducers of genotoxicity in HEK293T ELG1-luciferase cells; HEK293T ELG1-luciferase reporter, luminescence, 16 h; Potency, µM (top dose mostly 46 µM), inactives show top-dose activity change, positive = activation, hits mostly activators; 1.3% of 330,000 active; AID 504466; further: % of control where 0% means no effect; nearly all actives have a fitted effect of over 60% in size
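Reporter readout depends on ELG1 protein level, which increases with genetic stress. After 16 hr compound exposure at 37 °C, luciferase activity was quantified using ONE-Glo.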
SMN2 splice enh = increases expression of the SMN2 splice variant; AID 1458; Potency, µM (titrated, usually from 46.1 µM), without a hit: at the highest dose activity change, positive = activation, actives largely listed as activators; HEK293 SMN2-luciferase splicing reporter, luminescence, 30-36 h; 2.8% of 210,000 active; further: % of control where 0% means no effect; nearly all actives have a fitted effect of over 55% in size
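HEK293 cells carry an SMN2 […]–luciferase reporter in which exon 7 inclusion puts luciferase in frame. Cells were plated 10-12 h before compound addition, then incubated 30-36 h at 37C. ONE-Glo luminescence was read; sodium butyrate at 4.5 mM final served as control.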
Rab9 promoter act = activators of Rab9 promoter; Huh7 Rab9 promoter-luciferase reporter, luminescence, 24 h; Potency, µM (titrated, usually from 9.22 µM), inactives show at the highest dose activation, negative = inhibition, hits mostly activators; 2.8% of 320,000 active; AID 485297; further: % of control where 0% means no effect; nearly all actives have a fitted effect of over 60% in size
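Luminescence from Amplite-detected luciferase (10 minutes, ambient) reports Rab9 promoter activation. Before that, stable Rab9-luciferase Huh7 cells (1500/well, reduced-serum OP-MEM I plus 10% FBS) were exposed to compound for 24 hours at 37C.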
FLuc modulator = counter-screen for miR-21 project: firefly luciferase inhibitors or activators; 6.9% of 360,000 active; P08659; Potency, µM (series often up to 57.5 µM), without a hit: at the highest dose activity change, negative = inhibition, usual class: inhibitors; purified FLuc, Km substrates, luminescence inhibition;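 further: plate controls were vehicle for no effect and reference inhibitor for full effect; nearly all actives have a fitted effect of over 55% in size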
Target sequence (P08659 whole entry, looked up): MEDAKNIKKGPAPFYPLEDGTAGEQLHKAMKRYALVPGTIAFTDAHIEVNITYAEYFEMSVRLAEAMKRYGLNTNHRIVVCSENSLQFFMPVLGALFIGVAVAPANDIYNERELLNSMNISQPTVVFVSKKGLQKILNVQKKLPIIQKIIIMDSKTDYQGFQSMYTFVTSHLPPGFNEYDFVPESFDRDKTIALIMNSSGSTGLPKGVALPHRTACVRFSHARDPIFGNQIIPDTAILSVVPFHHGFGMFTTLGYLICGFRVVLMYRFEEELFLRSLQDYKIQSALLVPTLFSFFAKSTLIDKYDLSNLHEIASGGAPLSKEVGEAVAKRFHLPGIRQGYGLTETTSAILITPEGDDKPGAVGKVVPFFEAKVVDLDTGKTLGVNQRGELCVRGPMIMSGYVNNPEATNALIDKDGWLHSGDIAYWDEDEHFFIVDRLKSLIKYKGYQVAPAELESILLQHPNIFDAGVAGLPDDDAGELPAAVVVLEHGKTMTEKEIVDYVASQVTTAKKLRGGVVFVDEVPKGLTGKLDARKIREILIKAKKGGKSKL
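Purified P. pyralis luciferase (10nM final) with 10uM D-luciferin and 10uM ATP (Km levels) in 50mM Tris acetate pH 7.5, 10mM Mg acetate, 0.01% Tween-20, 0.05% BSA; qHTS 6-point titration, ~60 µM downward; luminescence read.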
NPC1 prom act = activators of NPC1 promoter; Huh7 NPC1 promoter luciferase reporter, 24 h; Potency, µM (top dose mostly 9.22 µM), for inactives: at the highest dose activation, actives largely listed as activators; 2.4% of 320,000 active; AID 485313; further: % of control where 0% means no effect; nearly all actives have a fitted effect of over 60% in size
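Luciferase expression driven by the NPC1 promoter was measured in stably transfected Huh7 cells after a 24 h compound incubation, using a luciferase reagent and a luminescence read.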
Numbers without * were called inactive; ? = inconclusive; / = no result shown; [ ] = remark or other dose. An excerpt weighted towards active compounds, which were near 7.4% of everything screened. The call rests on the fitted dose curve; in most records, active means well fitted curve in the direction sought with a large enough effect; inconclusive means small, poorly fitted or top-dose-only effect, or another doubt; inactive means no such curve, though single readings can be large; an effect the other way counts as inactive or inconclusive. Potency means the concentration at half of the fitted maximal effect.

SMILES	ELG1 genotoxic	SMN2 splice enh	Rab9 promoter act	FLuc modulator	NPC1 prom act
O=C(CCC1N=C2c3ccccc3N=C(SCc3ccc(F)cc3)N2C1=O)N1CCN(c2ccccc2)CC1 (configuration not stated)	/	12%	/	4%	/
COC(=O)Nc1nc2ccc(Br)cc2s1	?	26%	1.4µM*	-10%	28%
COc1ccc(C(=O)Nc2ccc(NC(=O)c3ccccc3)cc2)cc1S(=O)(=O)N1CCOCC1	3%	/	2%	0%	-2%
CS(=O)(=O)Oc1ccc2c(c1)O/C(=C\C=C\c1ccccc1)C2=O	1%	/	-1%	7.6µM*	7%
CC(C)c1ccc2c(c1)[C@H]1OCC[C@H]1[C@@H](c1cccs1)N2	1%	-41%	-13%	9.5µM*	-14%
Cc1ccc(NC(=O)CSc2nnc(COc3ccc(Cl)cc3)o2)c(C)c1	/	/	/	-1%	/
CC(C)c1ccc(OCC(=O)Nc2cc(-c3ccccc3)no2)cc1	/	9%	/	0%	/
O=C(Nc1ccc(CN2CCOCC2)cc1)c1ccc(F)cc1	?	/	?	21µM*	?
Cc1ccc2c(c1)-c1c(c(C(=O)N3CCN(c4cc(C)ccc4C)CC3)nn1C)CS2	/	/	/	-1%	/
CC(C)c1ccc(-c2nnn(CC(=O)N3CCCCC3)n2)cc1	4%	/	17%	?	16%
O=C(Nc1ccc(CSc2ccccc2)cc1)c1ccco1	7.3µM*	/	4µM*	2.7µM*	2.8µM*
O=C(c1cc(-c2ccco2)on1)N1CCOCC1	?	20%	?	?	25%
CCC(=O)N/N=C/c1ccc(-c2ccc(Cl)cc2)o1	18%	/	30%	15µM*	0%
N#Cc1ccc(CSc2nnc(-c3ccc(Br)cc3)o2)cc1	/	-14%	/	6%	/
CC(=O)c1ccc(N2CCN(C(=O)CCc3nnc4n(C)c(=O)c5sccc5n34)CC2)cc1	/	3%	/	-3%	/
O=C(Nc1ccccc1)Nc1ccccc1Br	?	24%	4µM*	24µM*	?
COc1ccc(OC)c(/C=C2\Oc3cc(OCC(=O)N4CCC(C(=O)O)CC4)ccc3C2=O)c1	0%	/	-17%	-19%	-4%
Cc1ccc(OCC(=O)Nc2cccc(-c3nc4ccccc4o3)c2C)cc1C	/	0%	/	-1%	/
CCC(CO)Nc1ncnc2c1cnn2-c1ccc(Cl)cc1 (configuration not stated)	?	?	0.32µM*	1.7µM*	0.45µM*
CN=C1S/C(=C\c2cn(CC(=O)OC)c3ccccc23)C(=O)N1C	10%	16%	3%	17µM*	11%
O=C(COc1ccc(Br)cc1Cl)NC(=O)NC1CCCC1	?	/	?	9.5µM*	29%
O=C(NC(Cc1c[nH]c2ccccc12)C(=O)N/N=C/c1cccc2ccccc12)c1cccs1 (configuration not stated)	-5%	6%	0%	2%	-1%
CCN(CC)C(=O)CSc1ncnc2sc(-c3ccccc3)cc12	?	-10%	2.8µM*	11µM*	?
Cn1c(C(=O)Nc2ccc(OC(F)(F)F)cc2)cc2c(=O)n3ccccc3nc21	/	/	/	-10%	/
CCc1cc2c(SCC(=O)c3ccccc3)ncnc2s1	?	8.9µM*	2%	?	20%
SMILES	ELG1 genotoxic	SMN2 splice enh	Rab9 promoter act	FLuc modulator	NPC1 prom act
COCCn1c(C(F)(F)F)ccc(NC(=O)c2ccccc2)c1=O	7.3µM*	/	1.3µM*	7.6µM*	1.4µM*
Cc1ccccc1-c1noc(CSc2nnc(Cc3ccccc3)n2-c2ccc(F)cc2)n1	/	-2%	/	-14%	/
S=C(NC1CCCCC1)N1CCc2[nH]c3ccccc3c2C1	10%	/	-10%	24µM*	-4%
O=C1/C(=C/c2ccccc2)CCCc2ccccc21	?	-10%	3%	11µM*	0%
O=C(CNC(=O)c1ccccc1F)OCc1cc(=O)n2nc(C3CC3)sc2n1	/	/	/	-5%	/
O=C(c1ccco1)N1CCN(c2ncnc3c2oc2ccccc23)CC1	?	4%	2%	24µM*	-2%
COc1ccc(/C=C/C(=O)c2ccc(C(=O)/C=C/c3ccc(OC)c(OC)c3)cc2)cc1OC	3%	/	-5%	2%	-6%
CN(C)CCNC(=O)c1ccc(Cn2c(SCc3ccc(F)cc3)nc3cccnc32)cc1	/	/	/	6µM*	/
Cc1ccccc1C(=O)Nc1sc2c(c1C(=O)N1CCCCC1)CCC(C)C2 (configuration not stated)	/	0%	/	-16%	/
CCN(CC)S(=O)(=O)c1ccc(NC(=O)c2ccccn2)cc1	15µM*	7%	?	15µM*	?
CC1(C)Cc2c(sc3nc(SCC(=O)O)nc(N)c23)CO1	0%	/	2%	-18%	-3%
O=C(CN1C(=O)NC2(CCOc3ccccc32)C1=O)c1ccc(Cl)s1 (configuration not stated)	-1%	/	-7%	/	0%
CN(C)C(=O)c1ccc(-c2nc(NCc3cccnc3)c3ccccc3n2)cc1	/	23%	/	/	/
CCCCOC(=O)c1cccc(NC(=O)/C=C/c2ccccc2Cl)c1	/	1.4µM*	/	6.7µM*	/
Cc1cc(N2CC(C(=O)Nc3nccs3)CC2=O)ccc1C(C)C (configuration not stated)	-4%	/	13%	11µM*	1%
O=C[C@@H]1CCCN1C(=O)[C@@H]1CCCN1C(=O)OCc1ccccc1	/	0%	/	/	/
COc1cc(NC(=O)c2ccc3c(c2)OCCO3)ccc1NC(=O)c1ccco1	1%	/	29%	3.4µM*	22%
COc1ccc(Cl)cc1/C=C/c1ccc2cccc(O)c2n1	?	/	3.5µM*	17µM*	4µM*
Clc1ccc(-c2cc(CN3CCOCC3)no2)cc1	?	/	0.89µM*	12µM*	1.6µM*
c1ccc(-c2nnc(CSc3nncs3)o2)cc1	23µM*	?	25%	?	28%
O=c1oc2ccccc2cc1-c1nc(-c2cccs2)no1	/	/	/	0.6µM*	/
CNC(=O)NC(=O)C(C)OC(=O)c1c2c(nc3ccccc13)/C(=C/c1cccs1)CC2 (configuration not stated)	-17%	?	-34%	6µM*	-32%
Cc1csc2c(N3CCN(C(=O)c4ccc(C(C)(C)C)cc4)CC3)ncnc12	5%	/	-4%	27µM*	-6%
O=C(COc1ccc(Cl)cc1Br)NC(=O)NC1CCCC1	?	/	3.2µM*	6µM*	3.5µM*
O=C(O)CCC(=O)Nc1ccc2c(c1)oc1ccccc12	15%	17%	-5%	24µM*	2%
